Assay outcomes deposited in PubChem BioAssay by National Center for Advancing Translational Sciences (NCATS).
Compounds with a hit are over-represented: about 0.88% of the library has one in this group of screens.
RGS4 inh: Inhibitors of Regulator of G Protein Signaling (RGS) 4: qHTS | Regulator of G-protein signaling 4 (Homo sapiens), P49798 | Transcreener GDP fluorescence polarization, RGS4-accelerated GTP hydrolysis | Potency, µM (titrated, usually from 114 µM), for the others: at the top dose activity change, negative = inhibition, hits mostly inhibitors | hit rate 0.039% among 390,000 | AID 504845, 2011; further: potency means the concentration at half of the fitted maximal effect; on the % scale 0 is the no-effect control and ±100 the full control effect; nearly all actives have a fitted effect of over 75% in size
Target sequence (P49798 whole entry, looked up): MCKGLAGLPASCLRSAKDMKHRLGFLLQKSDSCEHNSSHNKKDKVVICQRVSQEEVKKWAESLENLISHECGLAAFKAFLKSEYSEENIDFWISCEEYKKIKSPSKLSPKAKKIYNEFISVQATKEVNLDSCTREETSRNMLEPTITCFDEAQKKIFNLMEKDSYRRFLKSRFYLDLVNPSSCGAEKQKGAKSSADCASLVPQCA
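MLSMR compounds (23 nl, pin-transferred) preincubated 10 min at room temperature with a 500nM (2x) first reagent, then RGS4 at 900nM (2x) plus Transcreener GDP mix added; fluorescence polarization (620/688 nm) read before and after 90 min at 30 °C.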
Akt phos inh: HTS Assay for Inhibitors of Akt Phophorylation: Primary Screen. Neuro2A IGF-stimulated pAkt S473 HTRF, 20 min; active compounds read low. activity change, % for hits at 50 µM. hit rate 0.32% among 360,000. AID 651550, 2012; in the data active means activity change below about -80%; inconclusive means mostly about -51% to -80%; further: on the % scale 0 is the no-effect control and ±100 the full control effect
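Single-point screen (50 µM final compound) in Neuro2A cells stimulated 20 min with 6 nM IGF at 37 deg C. After lysis, Ser473-phosphorylated Akt read by HTRF (ex 330 nm, em 615/665 nm) as the 665/615 ratio.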
GRP78 ERSR act: qHTS for Inducers of the Endoplasmic Reticulum Stress Response (ERSR) in Human Glioma: qHTS; U87-MG GRP78 promoter luciferase reporter, 16 h; hit rate 0.02% among 420,000; AID 602332, 2012; Potency, µM, for inactives: at the highest dose activation, actives largely listed as activators; further: potency means the concentration at half of the fitted maximal effect; series mostly up to about 76 µM; % of control where 0% means no effect; nearly all actives have a fitted effect of over 35% in size
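Stably transfected U87-MG human glioma cells carrying a GRP78-based luminescent sensor were seeded at 1000 cells/well, pin-dosed with compounds and incubated 16 h. Luciferase reagent was then added, and end-point luminescence was read after 10 min at room temperature.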
CtBP-E1A blk: qHTS Assay for Inhibitors of the CtBP/E1A Interaction; AlphaScreen GST-E1A/His-CtBP binding, 1536-well; active compounds read low; activity change, % (concentration not given with the values); hit rate 0.49% among 340,000; AID 651724, 2012; in the data active means activity change below about -65%; inconclusive means mostly about -30% to -63%; further: on the % scale 0 is the no-effect control and ±100 the full control effect
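Protein mix (5X: 125 nM each GST-E1A, His-CtBP) was incubated with pinned compound 2 h at 37 deg C in dark, in 50 mM Tris pH 8.0 buffer with 300 mM NaCl. Glutathione donor and nickel acceptor beads followed; AlphaScreen signal read after 1 h.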
Six1-Eya2 blk: qHTS Assay for Inhibitors of the Six1/Eya2 Interaction. AlphaScreen GST-Six1/His-Eya2 binding, biochemical; active compounds read low. activity change, % (no concentration beside the values). hit rate 0.56% among 360,000. AID 651725, 2012; in the data active means activity change below about -65%; inconclusive means mostly about -30% to -63%; further: on the % scale 0 is the no-effect control and ±100 the full control effect
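Six1/Eya2 binding was read as AlphaScreen signal after compounds were pinned into GST-Six1 plus His-tagged Eya2 (5X stock 250/500 nM) in pH 8.0 Tris/NaCl/TCEP buffer, beads added, then incubated 1 h, 37 C, dark.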
Numbers without * were called inactive; i = inactive; ? = inconclusive; · = no result given; ! = not confirmed by another sample; [ ] = dose if it differs, or a comment. Unless noted, the call rests on the fitted dose curve; in most records, active means well fitted curve in the direction sought with a large enough effect; inconclusive means small, poorly fitted or top-dose-only effect, or another doubt; inactive means no such curve, though single readings can be large; an effect the other way counts as inactive or inconclusive.

SMILES	RGS4 inh	Akt phos inh	GRP78 ERSR act	CtBP-E1A blk	Six1-Eya2 blk
CCC(=O)NC(c1ccc(C)cc1)c1ccc2cccnc2c1O (stereo not given)	-52%	i	-5%	-90*	-89*
CC(=O)Nc1cc(O)c2nonc2c1O	-99%	·	-11%	·	·
COc1cc(OC)c(OC)cc1/C=N/NC(=O)C[n+]1ccccc1	-6%	i	-4%	3	5
CO[C@]1(NC(=O)Cc2cccs2)C(=O)N2C(C(=O)O)=CC(COC(N)=O)S[C@H]21 (stereo not given in full)	·	·	-3%	·	·
O=C(Nc1c(Cl)cccc1Cl)Oc1cccc2cccnc12	·	i	-3%	-94*	-90*
Cc1ccc(OCc2nc(-c3ccccn3)no2)cc1	2%	i	-4%	-8	-9
Cc1ccc(C)c2c(C)ccnc12	·	·	-2%	·	·
N#Cc1c(N2CCN(c3ccc(F)cc3)CC2)nc(N)c2c(N)nc3c(c12)CC(=O)N3C1CC1	-36%	i	-8%	-78*	-82*
COc1cc(/C=C2/C(=O)CNC2=O)ccc1O	5%[11.4 µM]	i	-1%	1	1
CSc1nc(N)c2ncn([C@@H]3O[C@H](COP(=O)(O)OP(=O)(O)O)C(O)[C@H]3O)c2n1 (stereo not given in full)	0.53µM*	·	-1%	·	·
Cc1ccc(NC(=S)NCc2ccccn2)cc1	-51%	i	4%	-6	-6
C=CCn1nc([N+](=O)[O-])nc1Sc1cccc2cccnc12	-31%	i	7%	-95*	-94*
COc1cccc(NC(=O)CCC(=O)Nc2cc(OC)c(NC(=O)c3cccs3)cc2OC)c1	-2%	i	-1%	-82*	-69*
COc1cccc(Nc2nc(C(N)CCc3ccccc3)cs2)n1 (stereo not given)	·	i	-10%	?	-18
Cc1ccccc1OCC(=O)N/N=C/c1cccc2cccnc12	-12%	i	-2%	-13	-76*
CCN(CC)CCNc1ccc(CO)c2sc3ccccc3c(=O)c12	2%	·	12%	?	-7
CCc1ccc(S(=O)(=O)/N=C2\C=C(Nc3cccc(C(=O)O)c3)C(=O)c3ccccc32)cc1	?	i	-17%	-75*	?
O=C(Cc1ccc(OCCCc2ccccc2)cc1)NO	·	·	-5%	·	·
COc1ccc(-c2nc3cc(C)ccc3cc2CN(C(=O)c2ccc(C)s2)C2CC2)cc1OC	·	·	-4%	·	·
Oc1c(C(c2ccccc2)N2CCOCC2)ccc2ccccc12 (stereo not given)	?	i	7%	-5	-13
c1ccc2c(Cn3ccnc3)c[nH]c2c1	-17%	i	-2%	-1	0
COc1ccc(C2(CNC(=O)CCC(=O)O)CCCC2)cc1	-1%	-115%*	-3%	5	10
COc1cc(=O)n2c(c1C(=O)NCc1nonc1C)CCN(C(=O)c1cccc(C)c1C)CC2	·	·	1%	·	·
COc1ccc2[nH]cc(CC(=O)O)c2c1	21%	i	-1%	3	3
CCS(=O)(=O)c1ccc(-c2csc(-c3ccccc3Cl)n2)c(Cl)c1Cl	-16%	-128%*	0%	8	5
SMILES	RGS4 inh	Akt phos inh	GRP78 ERSR act	CtBP-E1A blk	Six1-Eya2 blk
COc1cnc(-c2ccccn2)nc1Sc1ccc(Cl)cc1	0%	i	-2%	-10	-7
COc1ccc2c(c1)CCc1cnc(-n3ncc(C(=O)NCCCc4ccncc4)c3C)nc1-2	·	·	-2%	·	·
Cc1oc(-c2ccc(F)cc2)cc1-c1nn2c(-c3ccoc3C)nnc2s1	?	-109%*	-3%	-28	-21
Cc1ccc(C(=O)Nc2cccc(-c3nc(CNC(=O)c4cccc(N(C)C)c4)c(C)o3)c2)s1	·	·	2%	·	·
O=c1[nH]c2ccccc2c2nc(-c3cccc(S(=O)(=O)N4CCCC4)c3)nn12	?	i	0%	-81*	-85*
CCC1CN(Cc2cn[nH]c2-c2ccccc2)Cc2cc(OC)ccc2O1 (stereo not given)	·	·	3%	·	·
CCCCCCCCCCCCCCCCn1cc[n+](Cc2ccccc2)c1C	·	·	-12%	·	·
CCCc1cc2c(c(=O)o1)C(O)C1OC1C2=O (stereo not given)	·	·	-10%	·	·
O=C(Nc1cccc(C(F)(F)F)c1)c1ccc2nc(-c3ccco3)c(-c3ccco3)nc2c1	?	i	-6%	?	-77*
CC(C)C[C@H](N)C(=O)N[C@H](C(=O)N[C@H](C(=O)N[C@@H](Cc1ccc(O)cc1)C(=O)N1CCC[C@H]1C(=O)N[C@@H](Cc1c[nH]c2ccccc12)C(=O)N[C@H](C(=O)N[C@@H](CCC(N)=O)C(=O)N[C@@H](CCCN=C(N)N)C(=O)O)[C@@H](C)O)C(C)C)C(C)C	·	·	-1%	·	·
COc1cc(C(=O)N/N=C(\C)c2ccccn2)cc(OC)c1OC	3%	i	-2%	-4	-8
COc1ccc(CNc2oc(/C=C/c3cc(OC)c(OC)c(OC)c3)nc2C#N)cc1	4%	·	32µM*	·	·
CSc1nc(N)c2ncn([C@@H]3O[C@H](COP(=O)(O)OP(=O)(O)OP(=O)(O)O)[C@@H](O)[C@H]3O)c2n1	12µM*!	·	-3%	·	·
O=C(N/N=C/c1cccc(O)c1)c1ccc2c(c1)OCCO2	-9%	i	-11%	·	2
Cc1cc(C)cc(OCCCC(=O)O)c1	-4%	-106%*	0%	4	15
COc1cccc(/C=N/NC(=O)c2ccc(=O)[nH]n2)c1O	-13%	i	0%	·	-79*
Cc1ccc(C)c(C(=O)NCCN(C)C)c1	-1%	-110%*	-1%	0	1
CC(C)CC(C(=O)O)C(C)CC(=O)Nc1ccn(-c2ccccc2)n1 (stereo not given)	-34%	-108%*	4%	5	0
COc1ccc(CN2CCOc3ccc(CN4CCC(Oc5cccnc5)CC4)cc3C2)cc1	·	·	-3%	·	·
CC(C)NC(=O)c1cn([C@H]2CC[C@@H](NC(=O)/C=C/c3cccs3)CC2)nn1	·	·	-2%	·	·
Cc1ccc(C)c2c1NC(C(=O)O)C1CC=CC21 (stereo not given)	?	·	-5%	·	·
CCCN1CNc2c(c(=O)[nH]c(=S)n2CCC(C)C)C1	16%	·	·	·	·
COc1cc(C(=O)N2CCC(N3CCCCCC3)CC2)cc(OC)c1OC	6%	-122%*	-3%	-2	2
Cc1oc2c(CN3CCCC3)c(O)ccc2c(=O)c1Oc1ccccc1Br	3%	-85%*	-4%	3	0
Cc1ccc(CN2CCN(/N=C/C=C/c3ccccc3[N+](=O)[O-])CC2)cc1	-11%	i	-1%	-76*	?
COc1cc(C2C(C#N)=C(N)Oc3c2ccc2ccccc32)ccc1OCC(=O)Nc1ccccc1C (stereo not given)	-5%	-104%*	-6%	-1	-4
COc1cc(C=C2C(=O)C=CC2=O)ccc1O	·	i	·	7	-74*
O=C(COc1ccccc1C(=O)Nc1ccccc1)Nc1ccc(Br)cc1	·	·	-1%	·	·
